Measurements taken from PubChem BioAssay (NCATS).
Results filed as inconclusive are left out. Where a call stands in place of a potency, no number is given. Active and inactive are the calls of the source. Unless noted, calls follow the shape of the dose curve; as a rule, active = well fitted curve in the direction sought with a large enough effect; inconclusive = small, poorly fitted or top-dose-only effect, or another doubt; inactive = no such curve, though single readings can be large; an effect the other way counts as inactive or inconclusive.

Key:
[1] = target: Cytochrome P450 3A4 (Homo sapiens) (UniProt P08684); assay: qHTS Assay for Inhibitors and Substrates of Cytochrome P450 3A4 (AID 884); also: nearly all actives have a fitted effect of over 50% in size
Cytochrome P450 3A4 (Homo sapiens), sequence (P08684 whole entry, looked up): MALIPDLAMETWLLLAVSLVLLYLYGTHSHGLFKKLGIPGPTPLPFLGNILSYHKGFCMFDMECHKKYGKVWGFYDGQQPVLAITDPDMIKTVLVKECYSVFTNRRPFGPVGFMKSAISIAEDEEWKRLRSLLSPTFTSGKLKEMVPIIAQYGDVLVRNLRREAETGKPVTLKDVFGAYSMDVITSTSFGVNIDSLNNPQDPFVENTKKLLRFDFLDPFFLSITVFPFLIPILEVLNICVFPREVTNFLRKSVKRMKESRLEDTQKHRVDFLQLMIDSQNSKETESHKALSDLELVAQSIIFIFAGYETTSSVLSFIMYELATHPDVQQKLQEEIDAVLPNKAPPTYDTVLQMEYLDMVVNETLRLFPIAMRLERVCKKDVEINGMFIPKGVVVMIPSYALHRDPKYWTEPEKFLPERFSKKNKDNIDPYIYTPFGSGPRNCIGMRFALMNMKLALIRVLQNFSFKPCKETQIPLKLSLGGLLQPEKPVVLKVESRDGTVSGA
Procedure, shortened: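 Luminescent readout of luciferin produced by CYP3A4 (20 nM) dealkylation of Luciferin-PPXE, 25 uM (its KM). NADPH-driven reaction ran 60 min at RT after 10 min compound preincubation; data scaled to 57 uM ketoconazole as 100% inhibition.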

[2] = Confirmation and Secondary Assay for Modulators of Hemoglobin Beta Chain Splicing at IVS2 654 locus (AID 910);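 also: HeLa cells stably carrying EGFP split by mutant beta-globin IVS2-654 intron; per-well total GFP intensity by laser scanning cytometry after 2-day treatment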
Procedure, shortened: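 Readout: per-well total peak green fluorescence (488 nm ex, 500–520 nm em) from objects 5–250 µm, reflecting correct splicing of an EGFP-654 reporter. Compounds were applied for 2 days at 37 °C to overnight-plated HeLa EGFP-654 cells; controls were DMSO and 500 nM IVS2-654 PNA.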

[3] = Confirmation and Secondary Assay for Modulators of Hemoglobin Beta Chain Splicing at IVS2 705 locus (AID 930);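 also: HeLa cells stably expressing the EGFP-705 splicing reporter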
Procedure, shortened: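 HeLa cells stably carrying EGFP interrupted by mutant beta-globin IVS2-705 intron (CMV-driven) were seeded at 500 cells/well, treated next day with compound for 2 days at 37C; corrected splicing restores EGFP, read as total peak GFP intensity per well.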

[4] = qHTS Assay for Lipid Storage Modulators (AID 1519; calls by dose curve); settings: Drosophila S3 cells, BODIPY lipid droplet/cell ratio, laser cytometry, cells loaded with oleic acid
Procedure, shortened: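 Cells seeded at 5,000 per well were treated with compounds over a concentration series and loaded with oleic acid (400 uM, as added). Lipid droplet fluorescence (488 nm excitation, 500-530 nm channel) was read by laser-scanning cytometry and normalized to 20 uM Triacsin C.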

[5] = target: Ubiquitin carboxyl-terminal hydrolase 1 (Homo sapiens) (UniProt O94782); assay: Inhibitors of USP1/UAF1: Pilot qHTS (AID 504865);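 also: rhodamine fluorescence freed from ubiquitin-rhodamine substrate followed over time; top concentration of the series differs between compounds; nearly all actives have a fitted effect of over 35% in size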
Ubiquitin carboxyl-terminal hydrolase 1 (Homo sapiens), sequence (O94782 whole entry, looked up): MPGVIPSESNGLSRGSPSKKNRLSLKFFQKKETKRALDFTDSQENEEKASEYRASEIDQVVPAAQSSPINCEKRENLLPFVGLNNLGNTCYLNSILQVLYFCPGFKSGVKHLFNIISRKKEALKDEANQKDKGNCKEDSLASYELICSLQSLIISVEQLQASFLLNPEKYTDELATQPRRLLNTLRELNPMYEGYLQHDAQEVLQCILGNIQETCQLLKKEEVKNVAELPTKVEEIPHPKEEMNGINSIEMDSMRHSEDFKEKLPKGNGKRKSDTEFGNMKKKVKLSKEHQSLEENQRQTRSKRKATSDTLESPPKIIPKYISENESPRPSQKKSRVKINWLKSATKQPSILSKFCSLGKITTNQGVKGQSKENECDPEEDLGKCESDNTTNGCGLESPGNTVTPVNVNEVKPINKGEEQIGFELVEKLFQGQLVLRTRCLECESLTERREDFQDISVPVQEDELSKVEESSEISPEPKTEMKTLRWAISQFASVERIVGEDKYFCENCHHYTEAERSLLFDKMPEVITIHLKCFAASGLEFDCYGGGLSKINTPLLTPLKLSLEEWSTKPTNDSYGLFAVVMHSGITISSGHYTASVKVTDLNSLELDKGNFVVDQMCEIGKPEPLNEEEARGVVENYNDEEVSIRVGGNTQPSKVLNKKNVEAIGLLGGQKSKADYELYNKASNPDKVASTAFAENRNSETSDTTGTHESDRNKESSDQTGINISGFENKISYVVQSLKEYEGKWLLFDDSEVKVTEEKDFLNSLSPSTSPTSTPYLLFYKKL
Procedure, shortened: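 In 50mM HEPES pH 7.8 containing 0.5mM EDTA, 1mM TCEP, 0.1 mg/ml BSA and 0.01% Tween-20, 1nM USP1/UAF1 is exposed to compound for 15 min, then Ub-Rho (150nM final) is added and fluorescence is read over time.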

[6] = target: Luciferin 4-monooxygenase (Photinus pyralis) (UniProt P08659); assay: Biochemical firefly luciferase enzyme assay for NPC (AID 624030);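 also: purified P. pyralis luciferase at 10 nM with luciferin and ATP substrate; nearly all actives have a fitted effect of over 70% in size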
Luciferin 4-monooxygenase (Photinus pyralis), sequence (P08659 whole entry, looked up): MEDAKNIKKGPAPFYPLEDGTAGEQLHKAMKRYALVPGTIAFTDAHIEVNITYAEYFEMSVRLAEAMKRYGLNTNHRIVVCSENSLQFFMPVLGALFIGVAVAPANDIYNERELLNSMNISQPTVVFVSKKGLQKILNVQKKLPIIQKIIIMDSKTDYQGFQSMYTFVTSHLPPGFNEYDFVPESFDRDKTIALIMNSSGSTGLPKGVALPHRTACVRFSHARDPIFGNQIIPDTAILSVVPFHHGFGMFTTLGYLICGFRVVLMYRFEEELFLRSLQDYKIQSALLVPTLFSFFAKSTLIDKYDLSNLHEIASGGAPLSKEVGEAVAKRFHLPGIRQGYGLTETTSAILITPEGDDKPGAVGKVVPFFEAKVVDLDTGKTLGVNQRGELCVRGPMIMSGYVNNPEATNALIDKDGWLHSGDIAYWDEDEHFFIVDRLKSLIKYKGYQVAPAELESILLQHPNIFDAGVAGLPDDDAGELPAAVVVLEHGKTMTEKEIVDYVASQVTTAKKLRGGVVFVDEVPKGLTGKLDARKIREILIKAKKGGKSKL
Procedure, shortened: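 Direct inhibition of firefly luciferase enzyme (10 nM final, 50 mM Tris Acetate) assessed by luminescence within 5 minutes. Percent activity scaled between DMSO and PTC124 positive control, with concentration-effect curves classified by fit quality and response.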

[7] = S16 Schwann cell viability assay (CellTiter-Glo assay) (AID 624031);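 also: cellular ATP luminescence as a viability measure; nearly all actives have a fitted effect of over 70% in size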
Procedure, shortened: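 Native S16 rat Schwann cells in DMEM/10% FBS without phenol red were incubated overnight, then exposed to compounds for 24 h at 37 °C/5% CO2. Viability was read as ATP luminescence (CellTiter-Glo), normalized to no-cell wells and DMSO (0%).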

[8] = S16 Schwann cell PMP22 intronic element firefly luciferase assay (AID 624032); also: nearly all actives have a fitted effect of over 30% in size
Procedure, shortened: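 Luciferase reporter of PMP22 intronic-element expression in stably transfected S16 rat Schwann cells, read by ONE-Glo luminescence after 24 h compound exposure at 37 C. Activity scaled between DMSO (0%) and positive-control PTC124; concentration-effect curves quality-classified.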

[9] = S16 Schwann cell PMP22 intronic element beta-lactamase assay (AID 624044; calls by dose curve; also: nearly all actives have a fitted effect of over 15% in size)
Procedure, shortened: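 Beta-lactamase reporter under a PMP22 intronic regulatory element in stable S16 rat Schwann cells; 24 h compound exposure. 460 nm blue signal normalized between DMSO (0%) and potassium clavulanate, with 535 nm FRET tracking viability; curves classed by r2 and response.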

[10] = qHTS profiling for inhibitors of Plasmodium falciparum proliferation (AID 504749); also: nearly all actives have a fitted effect of over 60% in size; settings: P. falciparum in erythrocytes, SYBR Green DNA, 72 h, at 28.7 µM (top of the series)
Procedure, shortened: (§1)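 SYBR Green fluorescence of parasite DNA, read after lysis and overnight dark incubation, measured growth over 72 h in erythrocyte culture at 0.3% parasitemia and 2.5% hematocrit. Data normalised to DMSO and 0.29 uM artemisinin, with plate-drift correction.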

3D7 = assay: as above; settings: P. falciparum in erythrocytes, SYBR Green DNA, 72 h; series mostly up to 12.8 µM
Procedure, shortened: as §1

7G8 = assay: as above; settings: P. falciparum in erythrocytes, SYBR Green DNA, 72 h; series mostly up to 12.8 µM
Procedure, shortened: as §1

AA1029 = assay: as above; settings: P. falciparum in erythrocytes, SYBR Green DNA, 72 h; series mostly up to 12.8 µM
Procedure, shortened: as §1

AS120 = assay: as above; settings: P. falciparum in erythrocytes, SYBR Green DNA, 72 h; series mostly up to 12.8 µM
Procedure, shortened: as §1

ATS189 = assay: as above; settings: P. falciparum in erythrocytes, SYBR Green DNA, 72 h; series mostly up to 12.8 µM
Procedure, shortened: as §1

ATS95 = assay: as above; settings: P. falciparum in erythrocytes, SYBR Green DNA, 72 h; series mostly up to 12.8 µM
Procedure, shortened: as §1

C2A = assay: as above; settings: P. falciparum in erythrocytes, SYBR Green DNA, 72 h; series mostly up to 12.8 µM
Procedure, shortened: as §1

CP185 = assay: as above; settings: P. falciparum in erythrocytes, SYBR Green DNA, 72 h; series mostly up to 12.8 µM
Procedure, shortened: as §1

CP191 = assay: as above; settings: P. falciparum in erythrocytes, SYBR Green DNA, 72 h; series mostly up to 12.8 µM
Procedure, shortened: as §1

CP192 = assay: as above; settings: P. falciparum in erythrocytes, SYBR Green DNA, 72 h; series mostly up to 12.8 µM
Procedure, shortened: as §1

CP194 = assay: as above; settings: P. falciparum in erythrocytes, SYBR Green DNA, 72 h; series mostly up to 12.8 µM
Procedure, shortened: as §1

CP201 = assay: as above; settings: P. falciparum in erythrocytes, SYBR Green DNA, 72 h; series mostly up to 12.8 µM
Procedure, shortened: as §1

CP211 = assay: as above; settings: P. falciparum in erythrocytes, SYBR Green DNA, 72 h; series mostly up to 12.8 µM
Procedure, shortened: as §1

CP215 = assay: as above; settings: P. falciparum in erythrocytes, SYBR Green DNA, 72 h; series mostly up to 12.8 µM
Procedure, shortened: as §1

CP217 = assay: as above; settings: P. falciparum in erythrocytes, SYBR Green DNA, 72 h; series mostly up to 12.8 µM
Procedure, shortened: as §1

CP237 = assay: as above; settings: P. falciparum in erythrocytes, SYBR Green DNA, 72 h; series mostly up to 12.8 µM
Procedure, shortened: as §1

CP238 = assay: as above; settings: P. falciparum in erythrocytes, SYBR Green DNA, 72 h; series mostly up to 12.8 µM
Procedure, shortened: as §1

CP247 = assay: as above; settings: P. falciparum in erythrocytes, SYBR Green DNA, 72 h; series mostly up to 12.8 µM
Procedure, shortened: as §1

CP250 = assay: as above; settings: P. falciparum in erythrocytes, SYBR Green DNA, 72 h; series mostly up to 12.8 µM
Procedure, shortened: as §1

CP252 = assay: as above; settings: P. falciparum in erythrocytes, SYBR Green DNA, 72 h; series mostly up to 12.8 µM
Procedure, shortened: as §1

CP256 = assay: as above; settings: P. falciparum in erythrocytes, SYBR Green DNA, 72 h; series mostly up to 12.8 µM
Procedure, shortened: as §1

CP260 = assay: as above; settings: P. falciparum in erythrocytes, SYBR Green DNA, 72 h; series mostly up to 12.8 µM
Procedure, shortened: as §1

## COC(=O)N/N=C/C1=C[N+](=O)c2ccccc2[N+]1=O
[1]
  Potency: inactive
[2]
  Potency: inactive
[3]
  Potency: inactive
[4]; at 57.5 µM (top of the series)
  activity change, negative = inhibition: 12.7% (inactive)
[4]; measured here: cell count channel max response
  max response: 5.74%
[4]; measured here: lipid channel max response
  max response: 17.7%
[5]
  Potency: inactive
[6]
  Potency: inactive
[7]
  outcome: inactive
[8]
  Potency: inactive
[9]
  Potency: inactive
[10]; parasite line A
  activity, negative = inhibition: -2.61% (inactive)
[10]; parasite line B
  activity, negative = inhibition: -4.8% (inactive)
3D7
  Potency: inactive
7G8
  Potency: inactive
AA1029
  Potency: inactive
AS120
  Potency: inactive
ATS189
  Potency: inactive
ATS95
  Potency: inactive
C2A
  Potency: inactive
CP185
  Potency: inactive
CP191
  Potency: inactive
CP192
  Potency: inactive
CP194
  Potency: inactive
CP201
  Potency: inactive
CP211
  Potency: inactive
CP215
  Potency: inactive
CP217
  Potency: inactive
CP237
  Potency: inactive
CP238
  Potency: inactive
CP247
  Potency: inactive
CP250
  Potency: inactive
CP252
  Potency: inactive
CP256
  Potency: inactive
CP260
  Potency: inactive
